Measured values published in PubChem BioAssay AID1159580 (chemical genetic matrix, 2015).
Values joined by “and” are separate entries in the source; they are usually repeats but may differ in a detail not shown here. Identical values can stand only once. The whole screen tested about 5,500 compounds, of which about 2,000 (36%) were called active. Roughly 18% stayed inconclusive and do not appear here. Cut-off read from the data, not from the text of the source: active = normalized growth mostly below about 0.91 (no sharp cut-off); inconclusive = no clear call, values can overlap the other calls; inactive = mostly above about 0.92. The list shows a part of the results.

Assay: chemical genetic growth profiling, strain panel (AID 1159580);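 note: tested at 20 µM; growth read once vehicle control cultures reached saturation at 30 °C; 1 = growth at the plate median or of vehicle wells; lower values mean less growth of the strain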
Settings: S. cerevisiae deletion strains, growth OD

Measured: normalized growth

Cc1onc(-c2ccccc2Cl)c1C(=O)N[C@@H]1C(=O)N2[C@@H]1SC(C)(C)[C@@H]2C(=O)O
inactive: locus YAL013W, strain DEP1, active compounds read low 1.01 | locus YAL021C, strain ccr4, active compounds read low 1.06 | locus YAL026C, strain drs2, active compounds read low 1.02 | locus YAL030W, strain snc1, active compounds read low 1.02 | locus YBL061C, strain skt5, active compounds read low 1.02 | locus YBR009C, strain hhf1, active compounds read low 0.994 | locus YBR021W, strain FUR4, active compounds read low 1.02 | locus YBR023C, strain chs3, active compounds read low 1.03 | locus YBR171W, strain sec66, active compounds read low 1.03 | locus YBR229C, strain ROT2, active compounds read low 1.01 | locus YBR231C, strain swc5, active compounds read low 1.03 | locus YBR279W, strain paf1, active compounds read low 1 | locus YCL011C, strain gbp2, active compounds read low 1.02 | locus YCL016C, strain dcc1, active compounds read low 1.01 | locus YCL029C, strain bik1, active compounds read low 1.05 | locus YCL069W, strain vba3, active compounds read low 1.03 | locus YCR088W, strain abp1, active compounds read low 1.01 | locus YDL005C, strain med2, active compounds read low 1.02 | locus YDL035C, strain GPR1, active compounds read low 1 | locus YDL040C, strain nat1, active compounds read low 1.02 | locus YDL074C, strain BRE1, active compounds read low 1.03 | locus YDL101C, strain DUN1, active compounds read low 1.01 | locus YDL134C, strain PPH21, active compounds read low 1.01 | locus YDL185W, strain tfp1, active compounds read low 1.01 | locus YDL192W, strain arf1, active compounds read low 1.01 | locus YDR001C, strain nth1, active compounds read low 1.04 | locus YDR069C, strain doa4, active compounds read low 1.03 | locus YDR101C, strain arx1, active compounds read low 1.02 | locus YDR137W, strain rgp1, active compounds read low 0.971 | locus YDR150W, strain NUM1, active compounds read low 1 | locus YDR159W, strain sac3, active compounds read low 1 | locus YDR162C, strain NBP2, active compounds read low 1.02 | locus YDR195W, strain ref2 1.03 | locus YDR297W, strain sur2, active compounds read low 1.02 | locus YDR318W, strain mcm21, active compounds read low 1.03 | locus YDR334W, strain swr1, active compounds read low 1 | locus YDR335W, strain msn5, active compounds read low 1.01 | locus YDR388W, active compounds read low 1.02 | locus YDR392W, strain spt3, active compounds read low 0.998 | locus YDR502C, strain sam2, active compounds read low 1.02 | locus YEL003W, strain gim4, active compounds read low 1.02 | locus YEL037C, strain rad23, active compounds read low 1.02 | locus YEL061C, strain CIN8 (second series), active compounds read low 1.02 | locus YEL061C, strain CIN8, active compounds read low 1.01 | locus YER015W, strain faa2, active compounds read low 1.02 | locus YER016W, strain bim1, active compounds read low 0.994 | locus YER110C, active compounds read low 1.01 | locus YER111C, strain swi4, active compounds read low 1.03 | locus YER155C, strain BEM2 (second series), active compounds read low 1.06 | locus YER155C, strain BEM2, active compounds read low 1.01 | locus YER167W, strain BCK2, active compounds read low 1.01 | locus YFR010W, strain ubp6, active compounds read low 1.02 | locus YGL078C, strain dbp3, active compounds read low 1.02 | locus YGL086W, strain mad1, active compounds read low 1.01 | locus YGL167C, strain pmr1, active compounds read low 1.03 | locus YGL173C, strain kem1, active compounds read low 1.01 | locus YGL227W, strain vid30, active compounds read low 1.01 | locus YGL240W, strain doc1, active compounds read low 1.02 | locus YGL248W, strain PDE1, active compounds read low 1.02 | locus YGL253W, strain hxk2, active compounds read low 1.02 | locus YGR078C, strain PAC10, active compounds read low 1.01 | locus YGR135W, strain pre9, active compounds read low 1.03 | locus YGR229C, strain SMI1, active compounds read low 1.02 | locus YGR252W, strain gcn5, active compounds read low 1.05 | locus YHR013C, strain ard1, active compounds read low 1.04 | locus YHR027C, strain rpn1, active compounds read low 1.02 | locus YHR030C, strain SLT2, active compounds read low 1.01 and 1 | locus YHR079C, strain IRE1 (second series), active compounds read low 1.02 | locus YHR079C, strain IRE1, active compounds read low 1 | locus YHR094C, strain hxt1, active compounds read low 1.02 | locus YHR129C, strain ARP1, active compounds read low 1.01 | locus YHR142W, strain chs7, active compounds read low 1.02 | locus YHR200W, strain rpn10, active compounds read low 1.03 | locus YIL066C, strain RNR3, active compounds read low 1.01 | locus YIL073C, strain SPO22, active compounds read low 1.06 | locus YIL125W, strain kgd1, active compounds read low 1.03 | locus YIR030C, strain dcg1, active compounds read low 1.02 | locus YJL092W, strain hpr5, active compounds read low 1.03 | locus YJL095W, strain BCK1 (second series), active compounds read low 1.02 | locus YJL095W, strain BCK1, active compounds read low 1.02 and 0.998 | locus YJL115W, strain asf1, active compounds read low 1.01 | locus YJL129C, strain trk1, active compounds read low 1.05 | locus YJL134W, strain LCB3, active compounds read low 1 | locus YJL154C, strain vps35, active compounds read low 1.03 | locus YJL164C, strain tpk1, active compounds read low 1.01 | locus YJL166W, strain qcr8, active compounds read low 1.03 | locus YJL168C, strain set2, active compounds read low 1.02 | locus YJL187C, strain SWE1 (second series), active compounds read low 1.02 | locus YJL187C, strain SWE1, active compounds read low 1.01 | locus YJR043C, strain POL32, active compounds read low 0.995
